Screens (PubChem BioAssay)
Compounds with a hit are over-represented: about 17% of the library has one in this group of screens.
TDP1 cell noCPT – qHTS for Inhibitors of human tyrosyl-DNA phosphodiesterase 1 (TDP1): qHTS in cells in absence of CPT | DT40 Tdp1-/- hTDP1 cells, no CPT, ATP luminescence, 48 h | Potency, µM (top dose mostly 46.2 µM), for inactives: at the top dose activity change, negative = growth inhibition, usual class: inhibitors | 420,000 compounds, 15% hits; further: on the % scale 0 is the no-effect control and ±100 the full control effect; nearly all actives have a fitted effect of over 55% in size
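Compound effects on proliferation are scored in DT40 Tdp1-/-;hTDP1 cells in the absence of CPT. ATP levels (CellTiter-Glo luminescence) are recorded after a ≥48 hr, 37 °C incubation.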
ATXN viability – viability counter-screen for ATXN expression inhibitors. 400,000 compounds, 0.49% hits. S2 cells (HEK-293 line with an ATXN2-luciferase reporter) viability, CellTiter-Fluor protease fluorescence, 24 h. Potency, µM (top dose mostly 56.7 µM), actives largely listed as cytotoxic; further: nearly all actives have a fitted effect of over 40% in size
ATXN2 expr inh – inhibitors of ATXN2 expression | HEK-293 ATXN2-luciferase reporter, luminescence, 24 h | Potency, µM (doses to about 57 µM), inactives show at the highest dose activity change, negative = inhibition, hits mostly inhibitors | 360,000 compounds, 0.72% hits; further: on the % scale 0 is the no-effect control and ±100 the full control effect; nearly all actives have a fitted effect of over 55% in size
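qHTS (up to 57 uM final) was run with 24 h compound exposure of reporter cells at 37 °C. Each well was multiplexed: SteadyGlo luminescence measured ATXN2-luciferase expression after a fluorogenic Gly-Phe-AFC viability readout (25 uM final).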
TDP1 cell CPT – growth inhibition of DT40 Tdp1-/-;hTDP1 cells with camptothecin (screen for TDP1 inhibitors). chicken DT40 Tdp1-/-;hTDP1 cells + 20 nM CPT, ATP luminescence, 48 h. Potency, µM (series often up to 46.2 µM), inactives show at the highest dose activity change, negative = growth inhibition, actives largely listed as inhibitors. 420,000 compounds, 12% hits; further: on the % scale 0 is the no-effect control and ±100 the full control effect; nearly all actives have a fitted effect of over 55% in size
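Chicken DT40 Tdp1-/- cells complemented with human TDP1, 400 cells/well, exposed to compounds plus 20 nM camptothecin for at least 48 h at 37 C; viability read as ATP content by CellTiter-Glo luminescence.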
TGFb SMAD3 inh – TGF-b pathway inhibition; AID 588855; HepG2 CAGA-GFP TGF-b/SMAD3 reporter, GFP fluorescence, 18 h; TGF-beta stimulated, 500 pg/mL final; 410,000 compounds, 1.2% hits; Potency, µM (doses to about 46.1 µM), for the others: at the top dose activity, negative = inhibition, actives largely listed as inhibitors; further: on the % scale 0 is the no-effect control and ±100 the full control effect; nearly all actives have a fitted effect of over 65% in size
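HEPG2 CAGA-GFP, 1000 cells/well; 2 h settle, 37 C; cpd via pin tool; TGF-b 500 pg/mL final; 18 h, 37 C; GFP imaging ex488/em500-530; %Activity normalised to -TGF-b and +DMSO controls; CRC fit, curve class.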
HepG2 tox – HepG2 cytotoxicity, counter-screen for TGF-b inhibitors; Potency, µM (doses to about 46.1 µM), for the others: at the highest dose activity change, negative = cytotoxicity, actives largely listed as cytotoxic; HepG2 CAGA-GFP viability, ATP luminescence, 18 h; 410,000 compounds, 0.76% hits
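HepG2 CAGA-GFP cells (1000/well, DMEM with 1% FBS) received compound, then TGF-beta at 500 pg/mL final, and were incubated 18 hours at 37 degrees C. Viability was read by CellTiter-Glo luminescence. Media-only wells were set as complete cell-killing and DMSO as no toxicity.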
* hit, by the source's call; i = inactive; ? = inconclusive; . = not tested or not shown; [ ] = another dose, or the depositor's remark. The call rests on the fitted dose curve; in most records, active means well fitted curve in the direction sought with a large enough effect; inconclusive means small, poorly fitted or top-dose-only effect, or another doubt; inactive means no such curve, though single readings can be large; an effect the other way counts as inactive or inconclusive. Potency means the concentration at half of the fitted maximal effect.

SMILES | TDP1 cell noCPT | ATXN viability | ATXN2 expr inh | TDP1 cell CPT | TGFb SMAD3 inh | HepG2 tox
CCc1sc(C(=O)NNC(=O)CNC(=O)c2ccccc2F)cc1C | -9% | i | . | -10% | 46% | 21%
CCCN1CCN(CC(=O)NCC(=O)Nc2cccc(C)c2C)CC1 | -24% | i | 4% | -9% | -4% | -2%
Cc1ccc(S(=O)(=O)N2CCN(c3nc(-n4c(=O)[nH]c5ccccc54)nc4ccccc34)CC2)cc1 | 13µM* | . | . | 11µM* | . | .
O=C(Nc1cccc(-c2nnc(-c3ccccc3)o2)c1)c1ccco1 | ? | i | -18% | -26% | 2% | -3%
CCCCOCCO | -20% | i | 1% | -5% | 1% | 8%
COc1ccc(-n2nc(C(=O)Nc3ccc(Br)cc3C)c3c4ccccc4n(C)c3c2=O)cc1 | -10% | i | 12% | -8% | 0% | -2%
O=C(/C=C/c1ccc(Cl)cc1)NC(=S)Nc1ccc(CN2CCOCC2)cc1 | 23µM* | i | -23%[11.3 µM] | ? | 0% | 3%
COc1ccccc1/C=C\C=N\n1c(-c2ccc(Cl)cc2Cl)n[nH]c1=S | -12% | i | 11% | -17% | -4% | -24%
Cn1c(C(=O)N2CCN(c3ccc([N+](=O)[O-])cc3)CC2)cc2c(=O)[nH]c3ccccc3c21 | 12µM* | i | -21% | ? | 0% | -3%
Cc1ccc2c(c1)c1c(n2CC(O)CNC2CCCCC2)CCCC1 (stereo not drawn) | 15µM* | ? | ? | 23µM* | ? | -104%
O=C(CN1C(=O)NC2(CCCCCC2)C1=O)c1ccc(OC(F)F)cc1OC(F)F | ? | i | -7% | ? | 2% | 0%
COc1ccc(C(=O)Nc2ccc(CN3CCOCC3)cc2)cc1Br | -3% | i | -21% | -2% | -27% | -40%
COc1ccc(-c2c(-c3ccc(OCC(=O)NN)cc3O)n[nH]c2C)cc1 | ? | i | -8% | -17% | -13% | -1%
CCOc1cc(N2CCOCC2)c(OCC)cc1NC(=O)c1ccc(OC)c(S(=O)(=O)N2CCOCC2)c1 | ? | i | 2% | -24% | -5% | 3%
CCN(CC)c1ccc(NC(=O)c2ccc3c(c2)c(C)c(C)n3C)cc1 | 18µM* | i | -37% | 23µM* | -22% | -3%
COc1c(Br)cc(Br)cc1/C=N/NC(=O)c1cccnc1 | ? | ? | ? | 18µM* | ? | -22%
Cc1ccc(-c2ccnc(-n3ncc(C(=O)NC[C@@H]4CCCN5CCCC[C@H]45)c3C3CC3)n2)o1 | -14% | i | . | 13% | . | .
CC(C)NC(=O)C1CCCN(S(=O)(=O)c2cccs2)C1 (stereo not drawn) | -4% | i | -6% | 9% | 7% | 4%
Cc1ccc(-n2c(SCc3ccccc3C)nc3[nH]ncc3c2=O)cc1C | ? | ? | ? | ? | ? | -106%
CCOC(=O)c1c(NC(=O)C(=O)N/N=C/c2ccc(O)c(OC)c2)sc2c1CCCCC2 | 23µM* | i | -2% | ? | 3% | -19%
Fc1ccc(F)c(Nc2c3c(nc4ccc(Cl)cc24)CCC3)c1 | ? | ? | ? | 16µM* | ? | 18µM*
COc1ccccc1N1CCN(C(=O)c2c(-c3ccccc3Cl)noc2C)CC1 | 21µM* | i | -18% | ? | -19% | -10%
CC(=O)N1CCc2c(sc3c2c(=O)n(CCc2ccccc2)c(=O)n3CC(=O)Nc2ccccc2F)C1 | ? | i | -18% | ? | -23% | -32%
COc1ccc(C(=O)/C=C/Nc2ccc(NC(C)=O)cc2)cc1OC | ? | i | -6% | 16µM* | ? | 6%
CSc1nc(C2CC2)cc(-c2cccs2)c1C#N | -21% | i | -2% | -29% | 5.6µM* | -34%
SMILES | TDP1 cell noCPT | ATXN viability | ATXN2 expr inh | TDP1 cell CPT | TGFb SMAD3 inh | HepG2 tox
O=C(NCCc1ccc(Cl)cc1)C(=O)NCC(c1ccc2c(c1)OCO2)N1CCOCC1 (stereo not drawn) | -20% | . | . | -19% | -10% | -16%
O=C(Nc1ccc(F)cc1)C1CCCN1S(=O)(=O)c1ccc(Br)cc1 (stereo not drawn) | -23% | i | -13% | ? | 0% | -6%
CCOC(=O)c1[nH]c2c(c1Cc1ccccc1)C(=O)CC(c1ccccc1)C2 (stereo not drawn) | 21µM* | . | . | 18µM* | -3% | -7%
N#Cc1cccc(NC(=O)CNc2cc(S(=O)(=O)N3CCOCC3)ccc2N2CCCC2)c1 | 23µM* | i | 10% | ? | -4% | 0%
O=C1C(Sc2ccccc2)=C[C@@]2(O)CC[C@@H](O)[C@]1(Sc1ccccc1)[C@H]2O | 5.8µM* | ? | ? | 5.2µM* | . | .
Cc1cc(=O)oc2cc(OCC(=O)Nc3nccs3)ccc12 | -28% | i | . | 2% | 17% | 15%
O=c1[nH]c(CN2CCN(C/C=C/c3ccccc3)CC2)nc2cc(Cl)ccc12 | 21µM* | ? | -25% | ? | -20% | 5%
COc1ccc(OC(=O)c2nc(SCc3ccccc3F)ncc2Cl)cc1 | -22% | . | . | -9% | -7% | -8%
CC(C(=O)C12CC3CC(CC(C3)C1)C2)N1CCOCC1 (stereo not drawn) | ? | ? | 0% | ? | 0% | -3%
CC(=O)Nc1ccccc1OCc1cc(=O)n2c(C)csc2n1 | ? | i | 9% | -17% | -2% | 2%
CCN(Cc1cc2cc(C)ccc2[nH]c1=O)C(=O)c1cccc(OC)c1 | ? | i | -23% | ? | -7% | -5%
N#Cc1c(Nc2ccccc2C(F)(F)F)s[nH]c1=O | 21µM* | i | -9% | 21µM* | 20µM* | -53%
CC1(C(=O)NS(=O)(=O)c2ccccc2)CCN1C(=O)CC1CCCCC1 (stereo not drawn) | -6% | i | 3% | -4% | -2% | -16%
COc1ccccc1CC1S/C(=N/N=C/c2ccco2)NC1=O (stereo not drawn) | 6.5µM* | i | 5% | ? | -13% | -6%
CCC1CCCCN1S(=O)(=O)c1ccc(NC(=O)c2nc(SC)ncc2Cl)cc1 (stereo not drawn) | 23µM* | ? | -12% | 21µM* | ? | -26%
O=S1(=O)Nc2c(ccc3cccnc23)-c2ccccc21 | 1.5µM* | ? | 3.5µM* | 1.2µM* | 1.3µM* | -48%
